# Test results taken from the supplement of paper PMC12067093, “Discovery and optimisation of a covalent ligand for TRIM25 and its application to targeted protein ubiquitination” (Chemical Science, 2025).
# Of roughly 21,000 targets only a part is listed; those with the largest changes were picked by preference.
# Compound: CC1Cc2ccccc2N1C(=O)C1CCCN(C1)C(=O)CCl (mixture of isomers) [TRIM25 ligand 11 (diastereomer mixture)]
# Assay: probe-labelled cysteine peptide fold change vs DMSO (competition) (log2 fold change); higher = less target engagement (more negative = stronger competition)
# Settings: THP-1, incubation time: 4 h
# 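Further: competitive chemoproteomic profiling in live THP-1 cells with an iodoacetamide desthiobiotin (IA-DTB) probe, comparing probe-labelled peptide intensities in compound-treated cells against DMSO-treated controls.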
# Chain of UniProt Q9UJ41 (Q9UJ41 whole entry, looked up): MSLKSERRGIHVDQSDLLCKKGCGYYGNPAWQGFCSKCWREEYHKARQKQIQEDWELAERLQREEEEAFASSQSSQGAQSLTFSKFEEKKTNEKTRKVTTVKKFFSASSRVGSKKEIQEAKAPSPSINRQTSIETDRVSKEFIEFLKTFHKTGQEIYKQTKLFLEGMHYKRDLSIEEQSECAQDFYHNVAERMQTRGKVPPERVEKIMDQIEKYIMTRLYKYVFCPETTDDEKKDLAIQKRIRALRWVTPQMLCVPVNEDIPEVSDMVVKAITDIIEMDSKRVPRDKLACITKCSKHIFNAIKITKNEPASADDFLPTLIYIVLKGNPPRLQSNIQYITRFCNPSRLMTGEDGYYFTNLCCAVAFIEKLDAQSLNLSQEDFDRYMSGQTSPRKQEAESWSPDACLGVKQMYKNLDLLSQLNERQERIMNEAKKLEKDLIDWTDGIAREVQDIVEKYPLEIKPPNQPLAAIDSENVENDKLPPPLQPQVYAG
# Chain of UniProt Q7Z5J4 (Q7Z5J4 whole entry, looked up): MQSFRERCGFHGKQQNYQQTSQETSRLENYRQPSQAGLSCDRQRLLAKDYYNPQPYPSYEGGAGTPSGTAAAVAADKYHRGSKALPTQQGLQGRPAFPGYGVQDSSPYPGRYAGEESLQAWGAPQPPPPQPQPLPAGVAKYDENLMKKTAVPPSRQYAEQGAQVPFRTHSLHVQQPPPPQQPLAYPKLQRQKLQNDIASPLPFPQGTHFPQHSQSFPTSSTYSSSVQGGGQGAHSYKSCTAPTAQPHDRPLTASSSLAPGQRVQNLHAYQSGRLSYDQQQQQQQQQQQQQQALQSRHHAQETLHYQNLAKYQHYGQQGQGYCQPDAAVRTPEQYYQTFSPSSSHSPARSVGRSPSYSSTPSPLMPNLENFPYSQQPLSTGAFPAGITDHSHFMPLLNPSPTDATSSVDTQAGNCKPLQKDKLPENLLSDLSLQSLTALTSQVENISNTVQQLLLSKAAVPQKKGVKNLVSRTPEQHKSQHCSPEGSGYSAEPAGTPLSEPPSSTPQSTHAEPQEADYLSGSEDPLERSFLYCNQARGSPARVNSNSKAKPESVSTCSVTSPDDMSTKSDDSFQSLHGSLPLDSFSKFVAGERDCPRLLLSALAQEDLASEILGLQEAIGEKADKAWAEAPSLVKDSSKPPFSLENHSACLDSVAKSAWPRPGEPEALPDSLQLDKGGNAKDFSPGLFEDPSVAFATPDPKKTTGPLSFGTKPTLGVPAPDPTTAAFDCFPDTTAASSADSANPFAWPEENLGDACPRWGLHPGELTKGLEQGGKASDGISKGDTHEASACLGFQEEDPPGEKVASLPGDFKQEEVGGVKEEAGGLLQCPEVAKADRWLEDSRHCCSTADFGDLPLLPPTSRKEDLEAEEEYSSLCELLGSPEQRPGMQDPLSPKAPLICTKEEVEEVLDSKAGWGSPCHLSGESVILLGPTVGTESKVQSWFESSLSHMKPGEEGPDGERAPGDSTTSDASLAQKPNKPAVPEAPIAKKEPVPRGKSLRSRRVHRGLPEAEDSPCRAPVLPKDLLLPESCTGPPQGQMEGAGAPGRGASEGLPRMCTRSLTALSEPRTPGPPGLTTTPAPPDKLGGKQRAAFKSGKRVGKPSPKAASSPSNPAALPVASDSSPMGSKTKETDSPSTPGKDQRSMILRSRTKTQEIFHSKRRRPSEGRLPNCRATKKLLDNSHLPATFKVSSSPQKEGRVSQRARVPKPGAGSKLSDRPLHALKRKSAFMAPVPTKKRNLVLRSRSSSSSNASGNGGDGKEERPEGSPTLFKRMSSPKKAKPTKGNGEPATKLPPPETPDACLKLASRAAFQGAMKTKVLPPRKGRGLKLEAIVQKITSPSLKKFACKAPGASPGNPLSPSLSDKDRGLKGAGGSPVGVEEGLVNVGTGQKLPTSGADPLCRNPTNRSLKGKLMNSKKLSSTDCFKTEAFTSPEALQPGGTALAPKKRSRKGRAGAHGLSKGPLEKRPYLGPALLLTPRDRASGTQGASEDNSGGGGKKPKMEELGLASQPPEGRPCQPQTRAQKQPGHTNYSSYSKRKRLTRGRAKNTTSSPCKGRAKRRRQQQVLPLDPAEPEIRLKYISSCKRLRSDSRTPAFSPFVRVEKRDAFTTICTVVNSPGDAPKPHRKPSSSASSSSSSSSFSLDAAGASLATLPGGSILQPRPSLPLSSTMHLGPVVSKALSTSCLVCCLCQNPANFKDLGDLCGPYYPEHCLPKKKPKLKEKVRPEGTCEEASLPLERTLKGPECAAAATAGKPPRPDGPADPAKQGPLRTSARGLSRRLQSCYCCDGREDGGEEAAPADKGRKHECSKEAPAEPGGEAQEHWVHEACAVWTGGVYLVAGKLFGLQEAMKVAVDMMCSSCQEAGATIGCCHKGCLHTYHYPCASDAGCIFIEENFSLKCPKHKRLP
# Chain of UniProt Q9NW64 (Q9NW64 whole entry, looked up): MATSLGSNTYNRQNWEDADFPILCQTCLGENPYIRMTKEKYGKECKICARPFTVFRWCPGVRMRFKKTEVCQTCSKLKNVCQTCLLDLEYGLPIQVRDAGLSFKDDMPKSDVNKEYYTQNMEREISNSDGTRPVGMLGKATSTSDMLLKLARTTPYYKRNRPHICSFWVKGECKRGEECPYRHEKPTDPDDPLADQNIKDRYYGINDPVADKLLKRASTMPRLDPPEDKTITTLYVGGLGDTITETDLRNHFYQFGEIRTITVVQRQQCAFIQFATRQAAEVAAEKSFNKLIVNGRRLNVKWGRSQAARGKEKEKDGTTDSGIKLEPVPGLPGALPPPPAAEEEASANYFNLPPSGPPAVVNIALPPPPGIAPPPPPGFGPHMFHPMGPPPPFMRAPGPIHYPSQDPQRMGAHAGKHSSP
# Chain of UniProt O60216 (O60216 whole entry, looked up): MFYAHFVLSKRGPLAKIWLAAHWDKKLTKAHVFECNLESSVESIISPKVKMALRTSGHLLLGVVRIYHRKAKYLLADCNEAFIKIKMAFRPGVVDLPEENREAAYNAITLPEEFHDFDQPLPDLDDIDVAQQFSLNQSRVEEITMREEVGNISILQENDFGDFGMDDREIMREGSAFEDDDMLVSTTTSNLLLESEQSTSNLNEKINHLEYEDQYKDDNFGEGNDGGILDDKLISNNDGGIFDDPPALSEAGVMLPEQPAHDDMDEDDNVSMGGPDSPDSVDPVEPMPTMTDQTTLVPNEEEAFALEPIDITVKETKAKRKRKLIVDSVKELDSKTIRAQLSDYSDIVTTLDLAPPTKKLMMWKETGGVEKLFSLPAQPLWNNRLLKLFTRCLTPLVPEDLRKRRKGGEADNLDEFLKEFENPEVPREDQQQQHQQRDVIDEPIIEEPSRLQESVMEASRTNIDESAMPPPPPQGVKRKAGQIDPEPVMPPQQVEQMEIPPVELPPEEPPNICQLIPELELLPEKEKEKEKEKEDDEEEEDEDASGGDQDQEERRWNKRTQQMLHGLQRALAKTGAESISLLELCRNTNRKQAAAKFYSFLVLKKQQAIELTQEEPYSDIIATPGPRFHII
# Chain of UniProt Q15276 (Q15276 whole entry, looked up): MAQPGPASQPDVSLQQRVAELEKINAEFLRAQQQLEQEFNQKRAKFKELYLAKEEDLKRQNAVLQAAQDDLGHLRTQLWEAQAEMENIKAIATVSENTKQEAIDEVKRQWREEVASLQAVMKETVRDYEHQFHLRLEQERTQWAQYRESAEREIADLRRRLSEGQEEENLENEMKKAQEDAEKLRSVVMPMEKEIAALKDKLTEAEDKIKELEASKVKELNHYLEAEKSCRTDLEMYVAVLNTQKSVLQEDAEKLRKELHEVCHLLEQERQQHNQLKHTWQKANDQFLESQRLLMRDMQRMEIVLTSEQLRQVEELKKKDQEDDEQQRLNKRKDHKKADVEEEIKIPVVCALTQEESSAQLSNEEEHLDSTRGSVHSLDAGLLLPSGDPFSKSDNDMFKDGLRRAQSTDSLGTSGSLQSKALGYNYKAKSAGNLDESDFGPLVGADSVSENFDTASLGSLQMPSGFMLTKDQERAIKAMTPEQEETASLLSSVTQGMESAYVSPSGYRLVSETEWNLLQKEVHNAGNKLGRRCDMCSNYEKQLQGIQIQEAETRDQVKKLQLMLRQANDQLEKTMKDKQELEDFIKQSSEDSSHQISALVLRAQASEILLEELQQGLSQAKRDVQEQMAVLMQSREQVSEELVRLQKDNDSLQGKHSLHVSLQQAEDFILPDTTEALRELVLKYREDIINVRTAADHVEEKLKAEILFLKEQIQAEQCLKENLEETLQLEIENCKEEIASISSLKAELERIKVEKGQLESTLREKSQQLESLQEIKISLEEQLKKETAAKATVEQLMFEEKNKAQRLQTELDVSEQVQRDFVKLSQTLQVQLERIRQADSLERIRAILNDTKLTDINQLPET
# Chain of UniProt Q05209 (Q05209 whole entry, looked up): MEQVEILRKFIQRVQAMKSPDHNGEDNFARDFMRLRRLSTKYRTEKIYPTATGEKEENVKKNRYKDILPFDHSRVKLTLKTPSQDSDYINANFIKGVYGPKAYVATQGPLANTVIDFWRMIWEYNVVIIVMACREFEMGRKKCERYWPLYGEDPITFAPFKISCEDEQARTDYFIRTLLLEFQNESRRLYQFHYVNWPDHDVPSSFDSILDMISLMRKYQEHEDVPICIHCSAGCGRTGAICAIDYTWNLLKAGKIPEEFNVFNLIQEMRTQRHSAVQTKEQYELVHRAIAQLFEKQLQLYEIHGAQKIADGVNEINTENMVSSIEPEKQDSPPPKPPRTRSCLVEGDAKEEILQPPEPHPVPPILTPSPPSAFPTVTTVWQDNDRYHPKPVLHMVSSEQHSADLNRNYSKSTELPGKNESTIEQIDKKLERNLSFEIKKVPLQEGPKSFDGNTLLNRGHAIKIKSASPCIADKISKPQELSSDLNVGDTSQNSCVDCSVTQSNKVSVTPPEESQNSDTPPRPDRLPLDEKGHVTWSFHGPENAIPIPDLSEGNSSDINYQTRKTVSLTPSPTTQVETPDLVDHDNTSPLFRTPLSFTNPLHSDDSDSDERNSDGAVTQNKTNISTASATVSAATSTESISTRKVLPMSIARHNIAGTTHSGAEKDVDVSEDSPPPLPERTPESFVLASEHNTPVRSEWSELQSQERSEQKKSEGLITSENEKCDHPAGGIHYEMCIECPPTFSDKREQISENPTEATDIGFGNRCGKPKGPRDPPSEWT
target,measurement,setting,value
RFC4_P35249_180_FCLICNYVSR (UniProt P35249),probe-labelled cysteine peptide fold change,10 µM,-0.16
same,probe-labelled cysteine peptide fold change,50 µM,-0.0464
RPL30_P62888_52_LVILANNCPALR (UniProt P62888),probe-labelled cysteine peptide fold change,10 µM,0.0216
same,probe-labelled cysteine peptide fold change,50 µM,0.142
RABGEF1_Q9UJ41_359_RDLSIEEQSECAQDFYHNVAER (UniProt Q9UJ41),probe-labelled cysteine peptide fold change,10 µM,0.648
same,probe-labelled cysteine peptide fold change,50 µM,-0.0585
RNF14_Q9UBS8_350_LTYHGVSPCK (UniProt Q9UBS8),probe-labelled cysteine peptide fold change,10 µM,0.114
same,probe-labelled cysteine peptide fold change,50 µM,0.116
RANBP3_Q9H6Z4_249_NESSNASEEEACEK (UniProt Q9H6Z4),probe-labelled cysteine peptide fold change,10 µM,0.387
same,probe-labelled cysteine peptide fold change,50 µM,-0.572
RBM4B_Q9BQ04_31_VLECDIIK<|>RBM4_Q9BWF3_31_VLECDIIK (UniProt Q9BWF3+Q9BQ04),probe-labelled cysteine peptide fold change,10 µM,-0.00323
same,probe-labelled cysteine peptide fold change,50 µM,-0.0431
RANBP3_Q9H6Z4_406_VEVITGEEAESNVLQMQCK (UniProt Q9H6Z4),probe-labelled cysteine peptide fold change,10 µM,0.0311
same,probe-labelled cysteine peptide fold change,50 µM,0.26
RGMB_Q6NW40_226_ITIIFKAHHECTDQK (UniProt Q6NW40),probe-labelled cysteine peptide fold change,10 µM,-0.5
same,probe-labelled cysteine peptide fold change,50 µM,-0.619
RAP1A_P62834_118_DTEDVPMILVGNKCDLEDERVVGK (UniProt P62834),probe-labelled cysteine peptide fold change,10 µM,-0.603
same,probe-labelled cysteine peptide fold change,50 µM,-0.364
PTPN12_Q05209_343_SCLVEGDAK (UniProt Q05209),probe-labelled cysteine peptide fold change,10 µM,0.155
same,probe-labelled cysteine peptide fold change,50 µM,-0.0495
RBM22_Q9NW64_74_TEVCQTCSK (UniProt Q9NW64),probe-labelled cysteine peptide fold change,10 µM,-0.0386
same,probe-labelled cysteine peptide fold change,50 µM,-0.0803
PSMD6_Q15008_188_VYQGLYCVAIR (UniProt Q15008),probe-labelled cysteine peptide fold change,10 µM,-0.0246
same,probe-labelled cysteine peptide fold change,50 µM,0.231
RANBP2_P49792_3221_ITITECGQI (UniProt P49792),probe-labelled cysteine peptide fold change,10 µM,-0.127
same,probe-labelled cysteine peptide fold change,50 µM,0.249
RAB3GAP1_Q15042_873_FVSCLLEQPEVLVTGAGR (UniProt Q15042),probe-labelled cysteine peptide fold change,10 µM,0.274
same,probe-labelled cysteine peptide fold change,50 µM,0.33
PSME1_Q06323_101_KKGEDEDKGPPCGPVNCNEK (UniProt Q06323),probe-labelled cysteine peptide fold change,10 µM,-0.56
same,probe-labelled cysteine peptide fold change,50 µM,-0.596
RAB3GAP1_Q15042_783_HLLPCVIHAAVLK (UniProt Q15042),probe-labelled cysteine peptide fold change,10 µM,-0.107
same,probe-labelled cysteine peptide fold change,50 µM,-0.00935
RAI1_Q7Z5J4_899_APLICTK (UniProt Q7Z5J4),probe-labelled cysteine peptide fold change,10 µM,-0.024
same,probe-labelled cysteine peptide fold change,50 µM,-0.376
RABEP1_Q15276_350_IPVVCALTQEESSAQLSNEEEHLDSTR (UniProt Q15276),probe-labelled cysteine peptide fold change,10 µM,-0.0072
same,probe-labelled cysteine peptide fold change,50 µM,-0.0899
RHOG_P84095_105_WHPEVCHHCPDVPILLVGTKK (UniProt P84095),probe-labelled cysteine peptide fold change,10 µM,-0.292
same,probe-labelled cysteine peptide fold change,50 µM,-0.278
RABL6_Q3YEC7_172_VPTHVPVCVLGNYR (UniProt Q3YEC7),probe-labelled cysteine peptide fold change,10 µM,0.0329
same,probe-labelled cysteine peptide fold change,50 µM,0.101
RCC2_Q9P258_280_GNLYSFGCPEYGQLGHNSDGK (UniProt Q9P258),probe-labelled cysteine peptide fold change,10 µM,0.288
same,probe-labelled cysteine peptide fold change,50 µM,-0.207
RNPEP_Q9H4A4_85_LDSHPCLEVTAAALR (UniProt Q9H4A4),probe-labelled cysteine peptide fold change,10 µM,0.0713
same,probe-labelled cysteine peptide fold change,50 µM,-0.0588
RASAL3_Q86YV0_447_LCGALEPALPAQAK (UniProt Q86YV0),probe-labelled cysteine peptide fold change,10 µM,0.119
same,probe-labelled cysteine peptide fold change,50 µM,0.0549
RAD21_O60216_35_AHVFECNLESSVESIISPK (UniProt O60216),probe-labelled cysteine peptide fold change,10 µM,0.0257
same,probe-labelled cysteine peptide fold change,50 µM,0.111
